This passage reports growth results from PubChem BioAssay (NCI).

What all share (assay): NCI-60 one-dose screen, 48 h (100 = growth as untreated, 0 = no growth, -100 = all killed)
Conditions in all cases: 10 µM

The subject of assay [1] is NCI-H23 lung.
In assay [2] the test system is NCI-H226 lung.
Assay [3] relates to HOP-62 NSCLC.
The subject of assay [4] is NCI-H460 lung.
Assay [5] concerns HOP-92 NSCLC.
Assay [6] concerns NCI-H522 lung.
Assay [7] relates to A549/ATCC NSCLC.
Assay [8] relates to 786-0 renal.
For assay [9], the system named is COLO 205 colon.

The structures appear in SMILES notation. This is part of a sample that, as a whole, favours compounds with a hit. Of some 83,000 tested, about 20% had one in any assay.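 Note: values are percent growth. 100 is the growth of untreated cells, values between 100 and 0 indicate rising inhibition; between -100 and 0 indicates cell death.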 A number with no mark means an inactive call. The source made the active and inactive calls. Rule for the calls: active = growth percent below 10; inactive = the rest.

Consider `CC(=O)N[C@H](C(=O)N[C@@H](CCCNC(=N)N)C(=O)N[C@@H](CCCCN)C(=O)N[C@@H](CCCNC(=N)N)C(=O)N[C@]1(C)CCC/C=C\CCC[C@@](C)(C(=O)N[C@@H](CC(C)C)C(=O)N[C@@H](CC(C)C)C(=O)N[C@@H](CCC(N)=O)C(=O)N[C@@H](CCC(=O)O)C(=O)N[C@@H](CCCNC(=N)N)C(=O)N[C@@H](CCC(=O)O)C(=O)N[C@@H](CC(C)C)C(=O)N[C@H](C(=O)N[C@@H](CCC(=O)O)C(N)=O)C(C)C)NC(=O)[C@H](CCCNC(=N)N)NC(=O)[C@H](CC(C)C)NC1=O)C(C)C`, for which the growth in [1] was 106%; in assay [2], 102%; in [3], 109%; in assay [4] it was 105%; in assay [5], 115%; in assay [6], 96.8%. The results for the growth in [7], in assay [8] and in assay [9] were 94.7%, 98.1% and 102%, respectively.
`COc1cc(/C=C/c2cc(/C=C/c3ccc(O)c(OC)c3)nc(N)n2)ccc1O`: the growth is -2.79% (active) in assay [1]; 11.7% in [2]; 4.85% (active) in assay [3]; 5.54% (active) in assay [4]; -21.2% (active) in assay [5]; -41.3% (active) in assay [6]. Besides, the growth in assay [7] was 10.1%; in [8], -58.9% (active); in assay [9], -50.4% (active).
With `C1CN(CC2CCC(CN3CCOCC3)O2)CCO1` (stereo unspecified), the growth is 98.6% in assay [1]; 107% in assay [2]; 95.1% in assay [3]; 110% in assay [4]; 120% in assay [5]; 66.2% in [6]. Besides, the results for the growth in assay [7], in [8] and in assay [9] were 96.9%, 99.7% and 60.8%, respectively.
`OC(CCN1CCCC1)(c1ccccc1)C1CCCCC1` (stereo unspecified): the growth in assay [1] is 103%; in [2], 94.3%; in assay [3], 120%; in assay [4], 110%; in assay [5], 115%; in assay [6] it was 102%. Moreover, the figures for the growth in [7], in [8] and in assay [9] were 104%, 100% and 117%, respectively.
As for `O=C(O)c1ccc(-n2cc(CNc3ccc(Cl)cc3)c(-c3ccccc3)n2)cc1`, the growth in assay [1] is 98.4%; in [2] it was 99.1%; in assay [3], 111%; in assay [4] it was 88.6%; in assay [5], 99.9%; in assay [6], 75.8%. Moreover, the growth in assay [7] is 84.6%; in assay [8] it was 94.7%; in assay [9], 97.8%.
In the case of `CCN(CC)CCOc1ccc2c(c1O)C(=O)c1ccccc1C2=O`, the growth in assay [1] is 82.4%; in assay [2], 86.2%; in assay [3], 73.3%; in [4], 84.5%; in [5], 75.3%; in assay [6] it was 82.6%. Besides, the results for the growth in [7], in [8] and in assay [9] were 78.6%, 80.1% and 46.6%, respectively.
`CC1OC2CC(=O)OC2C2=C1C(=O)c1c(O)c3c(c(O)c1C2=O)C1CC(O)C3(O)C(C)O1` (stereo unspecified): the growth in assay [1] was -34.2% (active); in [2], -69% (active); in [3], -49.5% (active); in [4], 2.35% (active); in assay [5] it was -13% (active); in [6], -66.4% (active). Besides, the growth was 2.66% (active) in assay [7], -12.3% (active) in [8] and -73.5% (active) in [9].
On to `COc1cc2cc(Oc3ccc(NC(=O)c4cc(C(F)(F)F)cc(C(F)(F)F)c4)cc3)c(C)nc2cc1OC`, for which the growth in [1] was 32.6%; in assay [2], 53.6%; in [3], 84.7%; in assay [4] it was 26.9%; in [5] it was -6.21% (active); in assay [6], 34%. Also, the growth was 30.7% in assay [7], 64.5% in [8] and 51.7% in assay [9].
As to `CNC(=O)c1cn(C2CC2)c2cc(N3CCN(C(=O)c4cc(OC)c(OC)c(OC)c4)CC3)c(F)cc2c1=O`, the growth is 93.7% in assay [1]; 93% in assay [2]; 90.8% in [3]; 106% in assay [4]; 92.3% in assay [5]; 90% in [6]. The growth in assay [7] was 94.6%; in [8] it was 93.4%; in [9], 105%.
As for `CCn1c(SCCc2ccccc2)nnc1-c1nn(-c2ccc(Cl)cc2Cl)c(-c2ccc(Cl)cc2)c1C`, the growth in assay [1] is 62.2%; in assay [2] it was 58%; in [3], 101%; in assay [4], 73.7%; in [5], 85%; in assay [6], 61.1%. The growth in [7] is 65.1%; in assay [8] it was 72.9%; in [9] it was 77.7%.
As to `S=C(SSC(=S)N(c1ccccc1)c1ccccc1)N(c1ccccc1)c1ccccc1`, the growth was 100% in [1]; 99.2% in assay [2]; 97.6% in assay [3]; 106% in assay [4]; 86.2% in assay [5]; 81.1% in assay [6]. The growth is 82% in assay [7], 105% in assay [8] and 132% in assay [9].
Consider `C/C=C/CSC(C)(C)C(=O)NC`, for which the growth is 102% in assay [1]; 100% in assay [2]; 89.7% in assay [3]; 104% in assay [4]; 104% in assay [5]; 86% in assay [6]. For the same molecule, the growth in assay [7] was 88.7%; in [8] it was 108%; in [9], 119%.
Turning to `C/C(=N\O)c1ccc(NC(=O)CSc2nnc(-c3ccccc3)n2-c2ccccc2)cc1`, the growth in [1] was 76.6%; in assay [2], 72.4%; in [3] it was 64.7%; in assay [4] it was 66.7%; in assay [5], 30.1%; in [6] it was -34.7% (active). Moreover, the growth in [7] was 81.9%; in assay [8], 80.5%; in assay [9], 53.3%.
Consider `CC[N+](CC)=c1ccc2nc3c(cc(NCc4ccccc4)c4ccccc43)oc-2c1`, for which the growth was -76% (active) in [1]; -34.4% (active) in assay [2]; -99.6% (active) in assay [3]; -66.4% (active) in assay [4]; -7.03% (active) in assay [5]; -82.3% (active) in assay [6]. Further, the figures for the growth in assay [7], in [8] and in assay [9] were -90.2% (active), -62.7% (active) and -89.4% (active), respectively.
